Measurements: PubChem BioAssay (EPA / NIEHS)
A structure can be active in one record and inactive in another. Active and inactive are the calls of the source. How the source made its calls: active means hit-call score of the fitted dose curve at least 0.9, where 1 is the maximum; inactive means score below 0.9.

Each compound was assayed against Myc proto-oncogene protein (Homo sapiens) (UniProt P01106) (assay: ATG_Myc_CIS: Attagene CIS-FACTORIAL HepG2 Assay for human Myelocytomatosis (Myc) Proto-Oncogene Transcription Factor (AID 2282990)). Details: HepG2, Attagene cis-reporter transcription factor activity; actives raise or lower the signal.
Myc proto-oncogene protein (Homo sapiens), sequence (P01106 whole entry, looked up): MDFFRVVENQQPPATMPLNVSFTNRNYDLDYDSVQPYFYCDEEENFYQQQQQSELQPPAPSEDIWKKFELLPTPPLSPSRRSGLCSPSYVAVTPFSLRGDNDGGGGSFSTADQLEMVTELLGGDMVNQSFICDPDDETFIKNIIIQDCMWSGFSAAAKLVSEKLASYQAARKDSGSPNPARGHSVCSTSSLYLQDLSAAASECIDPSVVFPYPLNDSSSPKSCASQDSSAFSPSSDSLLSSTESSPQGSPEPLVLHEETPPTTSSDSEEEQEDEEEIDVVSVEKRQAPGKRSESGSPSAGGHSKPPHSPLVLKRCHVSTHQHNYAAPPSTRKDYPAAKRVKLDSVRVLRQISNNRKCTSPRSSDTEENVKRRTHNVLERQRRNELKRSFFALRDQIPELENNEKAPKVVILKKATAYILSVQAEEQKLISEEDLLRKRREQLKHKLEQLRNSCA
Procedure: ATG_CIS is a cell-based, multiplexed-readout assay that uses HepG2, a human liver cell line, with measurements taken at 24 hours after chemical dosing in a 24-well plate.ATG_Myc_CIS is one of 52 assay component(s) measured or calculated from the ATG_CIS assay. It is designed to make measurements of mRNA induction, a form of inducible reporter, as detected with fluorescence intensity signals by Reverse transcription polymerase chain reaction (RT-PCR) and Capillary electrophoresis technology.Data from the assay component ATG_Myc_CIS was analyzed into 1 assay endpoint. This assay endpoint, ATG_Myc_CIS, was analyzed with bidirectional fitting relative to DMSO as the negative control and baseline of activity. Using a type of inducible reporter, measures of mRNA for gain or loss-of-signal activity can be used to understand the reporter gene at the transcription factor-level as they relate to the gene MYC. Furthermore, this assay endpoint can be referred to as a primary readout, because this assay has produced multiple assay endpoints where this one serves a reporter gene function. To generalize the intended target to other relatable targets, this assay endpoint is annotated to the dna binding intended target family, where the subfamily is basic helix-loop-helix leucine zipper.
Human liver HepG2 cells are transiently transfected with multiple reporter transcription units (MRTUs) in 6-well plates using FuGene 6 reagent (Roche; 3 ml FuGene/1 mg DNA). The MRTU constructs are regulated by a cis-regulating element (promoter). […] A major difference between the CIS and TRANS system is that in CIS activities of endogenous TFs are measured, whereas the TRANS assay evaluates changes in activities of exogenous, chimeric NR-Gal4 proteins. […] At the end of 24 hour incubation, total RNA was isolated using TriZol reagent (Invitrogen). The isolated RNA is then reverse-transcribed using oligo(dT) primer and Mo-MLV reverse transcriptase (Invitrogen) with DNAse I (Ambion) treatment for 30 min. The one-tenth of the produced cDNA was amplified by PCR using Taq DNA polymerase (Invitrogen) and two reporter sequence-specific primers. The PCR products were fluorescently labeled by primer extension with 6-arboxyfluorescein (6-FAM) 5'-labeled reporter sequence-specific primer (2 min at 95 C, 20 s at 68 C and 10 min at 72 C) and these products were digested with 5U of HpaI (New England Biolabs) for 2h at 37 C. The fragments were purified using Qiaquick PCR columns (Qiagen), analyzed on an ABI 3130xL genetic analyzer (Applied Biosystems) with peak positions identified by using a set of X-rhodamine (ROX)-labeled MapMarker1000 molecular weight standards (BioVentures). The raw capillary electrophoresis data was processed using Attagraph software (Attagene).

Row | Compound | AC50 | outcome
1 | CS(=O)(=O)c1ccc([C@@H](CC2CCCC2)C(=O)Nc2cnccn2)cc1Cl | 165 µM (active) | –
2 | O=C(O)C(F)(F)OC(F)(F)C(F)(F)OC(F)(F)C(F)(F)OC(F)(F)C(F)(F)C(F)(F)C(F)(F)F | 11.9 µM (active) | inactive
3 | CCCC=O | – | inactive
4 | CCO[Si](C)(C)OCC | – | inactive
5 | CC(C)(O)C(=O)c1ccccc1 | – | inactive
6 | FCOC(C(F)(F)F)C(F)(F)F | – | inactive
7 | CC[N+](CC)(CC)Cc1ccccc1 | – | inactive
8 | NCCN | – | inactive
9 | C/C=C/C(=O)C1=C(C)CCCC1(C)C | – | inactive
10 | C=CC(=O)OCC(CO)(COCC(COC(=O)C=C)(COC(=O)C=C)COC(=O)C=C)COC(=O)C=C | – | inactive
11 | C=CCOCC(CO)(CO)CO | – | inactive
12 | CC=O | – | inactive
13 | Cc1cncc(C)c1 | – | inactive
14 | CCCCCCCCC1CCC(=O)O1 (stereo not given) | – | inactive
15 | O=C1C=CC(=O)N1c1cccc(N2C(=O)C=CC2=O)c1 | – | inactive
16 | O=S(=O)(O)c1ccc2cc(O)ccc2c1 | – | inactive
17 | C=C(c1ccc(C(=O)O)cc1)c1cc2c(cc1C)C(C)(C)CCC2(C)C | 26 µM (active) | inactive
18 | O=S(=O)(O)c1ccccc1 | – | inactive
19 | CN(CCO)S(=O)(=O)C(F)(F)C(F)(F)C(F)(F)C(F)(F)C(F)(F)C(F)(F)C(F)(F)C(F)(F)F | – | inactive

Row | Compound | AC50 | outcome
20 | O=CC(F)(F)C(F)(F)C(F)(F)C(F)F | – | inactive
21 | O=S(=O)(O)C(F)(F)C(F)(F)C(F)(F)C(F)(F)C(F)(F)C(F)(F)C(F)(F)C(F)(F)C(F)(F)C(F)(F)F | – | inactive
22 | CCCCC=O | – | inactive
23 | Oc1c(Cl)cc(Cl)cc1Sc1cc(Cl)cc(Cl)c1O | – | inactive
24 | O=C(NCc1ncc(C(F)(F)F)cc1Cl)c1c(Cl)cccc1Cl | – | inactive
25 | O=S(=O)(c1ccc(OCc2ccccc2)cc1)c1ccccc1O | – | inactive
26 | C=CC(F)(F)C(F)(F)C(F)(F)C(F)(F)F | – | inactive
27 | Cc1ccc2ccc3ccc(C)cc3c2c1 | – | inactive
28 | CC(C)C=O | – | inactive
29 | CCCCc1ccc2ccccc2c1S(=O)(=O)O | – | inactive
30 | CCCCCCCCCCCCOC(=O)c1cc(O)c(O)c(O)c1 | – | inactive
31 | CC(C)(C)c1ccc(CCC=O)cc1 | – | inactive
32 | C=CC(C)(CCC=C(C)C)OC(C)=O (stereo not given) | – | inactive
33 | COCC1CCC(CO)CC1 (stereo not given) | – | inactive
34 | O=C(OC(=O)C(F)(F)C(F)(F)F)C(F)(F)C(F)(F)F | – | inactive
35 | O=C(C=C(O)C(F)(F)F)C(F)(F)F | – | inactive
36 | CCC(=O)O | – | inactive
37 | c1ccc2c(c1)CCC2 | – | inactive
38 | COC(=O)CC(C(C)=O)C(=O)OC (stereo not given) | – | inactive
